The results in this text go back to PubChem BioAssay (EPA / NIEHS).

Holding throughout (conditions): mRNA level, 48 h; actives raise or lower the signal
Read-out in test [1]: matrix metalloproteinase-10 (MMP10), MMP10 (gene 4319)
The test can be described thus: LTEA_HepaRG_MMP10: Life Technologies and Expression Analysis (LTEA) Assay for matrix metalloproteinase-10 (MMP10) using HepaRG (AID 2283517). An outline of the steps: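 HepaRG, collagen I, ~100,000 cells/well; serum-free induction medium; 48 h exposure, duplicate, 8-pt half-log to 100 uM, 0.5% DMSO. Readout: TaqMan qRT-PCR, normalized to ACTB/GAPDH/POLR2A; bidirectional fit vs DMSO.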

Read-out in another test: MYC, MYC (gene 4609)
The test can be described thus: LTEA_HepaRG_MYC: Life Technologies and Expression Analysis (LTEA) Assay for MYC using HepaRG (AID 2283518). The gist of the method:
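Differentiated human HepaRG cells, plated 48 h then switched to serum-free induction medium, were exposed in duplicate for 48 h to 8-point half-log series up to 100 uM in 0.5% DMSO. MYC mRNA measured by qRT-PCR, normalized to ACTB/GAPDH/POLR2A.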

Read-out in test [2]: matrix metalloproteinase-3 (MMP3), MMP3 (gene 4314)
The test can be described thus: LTEA_HepaRG_MMP3: Life Technologies and Expression Analysis (LTEA) Assay for matrix metalloproteinase-3 (MMP3) using HepaRG (AID 2283519). The gist of the method:
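Differentiated human HepaRG cells, plated 48 h on collagen I, were exposed in duplicate for 48 h in serum-free induction medium to eight half-log concentrations up to 100 uM in 0.5% DMSO. MMP3 mRNA was quantified by TaqMan qRT-PCR, normalised to ACTB, GAPDH and POLR2A.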

Read-out in test [3]: Paternally Expressed 10 (PEG10), PEG10 (gene 23089)
Nature of the test: LTEA_HepaRG_PEG10: Life Technologies and Expression Analysis (LTEA) Assay for Paternally Expressed 10 (PEG10) using HepaRG (AID 2283520).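 On AC50: PEG10 transcript by qRT-PCR normalised to ACTB GAPDH and POLR2A.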 The gist of the method: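 Chemicals tested on HepaRG cells for 48 h, highest concentration 100 uM. PEG10 expression assessed by qRT-PCR relative to DMSO control.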

Read-out in test [4]: Nuclear factor NF-kappa-B p105 subunit (Homo sapiens) (UniProt P19838)
The test can be described thus: LTEA_HepaRG_NFKB1: Life Technologies and Expression Analysis (LTEA) Assay for Nuclear Factor Kappa B Subunit 1 (NFKB1) using HepaRG (AID 2283521).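 Further: TaqMan qRT-PCR transcript normalised to ACTB GAPDH and POLR2A housekeeping genes.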 An outline of the steps: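 Differentiated human HepaRG cells were exposed for 48 h in serum-free induction medium to eight concentrations (top 100 uM, half-log steps, 0.5% DMSO), in duplicate. NFKB1 mRNA was measured by TaqMan qRT-PCR, normalized to ACTB/GAPDH/POLR2A, and fitted bidirectionally against DMSO.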

Read-out in test [5]: Protein phosphatase 2A (PPP2R4), PTPA (gene 5524)
The test can be described thus: LTEA_HepaRG_PPP2R4: Life Technologies and Expression Analysis (LTEA) Assay for Protein phosphatase 2A (PPP2R4) using HepaRG (AID 2283522). The gist of the method:
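Gene-expression endpoint in HepaRG hepatic cells: 48 h treatment across eight half-log concentrations up to 100 uM in 0.5% DMSO. PPP2R4 mRNA by qRT-PCR, normalized to three endogenous control genes.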

Read-out in test [6]: Phosphatase and tensin (PTEN), PTEN (gene 5728)
The test can be described thus: LTEA_HepaRG_PTEN: Life Technologies and Expression Analysis (LTEA) Assay for Phosphatase and tensin (PTEN) using HepaRG (AID 2283523). The gist of the method:
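Differentiated human HepaRG cells, plated 48 h then switched to serum-free induction medium, were exposed in duplicate for 48 h to eight half-log concentrations up to 100 uM in 0.5% DMSO. PTEN mRNA measured by TaqMan qRT-PCR, normalized to ACTB/GAPDH/POLR2A, bidirectional fit versus DMSO.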

Read-out in test [7]: Pyruvate Dehydrogenase Kinase 4 (PDK4), PDK4 (gene 5166)
Nature of the test: LTEA_HepaRG_PDK4: Life Technologies and Expression Analysis (LTEA) Assay for Pyruvate Dehydrogenase Kinase 4 (PDK4) using HepaRG (AID 2283525). The gist of the method: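 Differentiated human HepaRG cells, pre-cultured 48 h, were exposed in duplicate for 48 h in serum-free induction medium to eight half-log concentrations up to 100 uM in 0.5% DMSO. PDK4 mRNA was quantified by qRT-PCR, normalized to ACTB, GAPDH and POLR2A, bidirectional fitting versus DMSO.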

Read-out in test [8]: NAD(P)H dehydrogenase [quinone] 1 (NQO1), NQO1 (gene 1728)
Nature of the test: LTEA_HepaRG_NQO1: Life Technologies and Expression Analysis (LTEA) Assay for NAD(P)H dehydrogenase [quinone] 1 (NQO1) using HepaRG (AID 2283526). An outline of the steps:
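Human HepaRG hepatic cells received chemicals for 48 h in serum-free induction medium with 0.5% DMSO, up to 100 uM. Expression was assessed by TaqMan qRT-PCR against housekeeping controls and fitted bidirectionally against DMSO.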

Read-out in test [9]: Nuclear factor erythroid 2-related factor 2 (Homo sapiens) (UniProt Q16236)
Nature of the test: LTEA_HepaRG_NFE2L2: Life Technologies and Expression Analysis (LTEA) Assay for Nuclear factor erythroid 2-related factor 2 (NFE2L2) Transcription Factor using HepaRG (AID 2283527).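 On outcome: TaqMan qRT-PCR transcript level normalised to ACTB GAPDH and POLR2A housekeeping genes.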 An outline of the steps:
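Differentiated human HepaRG cells in serum-free induction medium were exposed for 48 h to eight concentrations (top 100 uM, half-log dilutions, 0.5% DMSO), in duplicate. NFE2L2 mRNA was quantified by TaqMan qRT-PCR, normalized to ACTB, GAPDH and POLR2A, with bidirectional fitting versus DMSO.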

Read-out in test [10]: succinate dehydrogenase complex iron sulfur subunit B (SDHB), SDHB (gene 6390)
Nature of the test: LTEA_HepaRG_SDHB: Life Technologies and Expression Analysis (LTEA) Assay for succinate dehydrogenase complex iron sulfur subunit B (SDHB) using HepaRG (AID 2283528). The gist of the method: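 HepaRG, 48 h exposure, 8-pt half-log series from 100 uM in 0.5% DMSO, duplicates. Readout: SDHB mRNA by Fluidigm qRT-PCR vs housekeeping genes; bidirectional fit relative to DMSO.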

Read-out in test [11]: Signal transducer and activator of transcription 3 (Homo sapiens) (UniProt P40763)
Nature of the test: LTEA_HepaRG_STAT3: Life Technologies and Expression Analysis (LTEA) Assay for Signal transducer and activator of transcription (STAT3) using HepaRG (AID 2283529). The gist of the method: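 Differentiated human HepaRG cells in serum-free induction medium were exposed in duplicate for 48 h to eight half-log concentrations up to 100 uM in 0.5% DMSO. STAT3 mRNA was quantified by TaqMan qRT-PCR, normalized to ACTB, GAPDH and POLR2A, and fitted bidirectionally against DMSO.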

Read-out in test [12]: solute carrier (SLCO1B1), SLCO1B1 (gene 10599)
The test can be described thus: LTEA_HepaRG_SLCO1B1: Life Technologies and Expression Analysis (LTEA) Assay for solute carrier (SLCO1B1) using HepaRG (AID 2283530). The gist of the method: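 Differentiated human HepaRG cells, plated 48 h, switched to serum-free induction medium and exposed in duplicate for 48 h to 8 half-log concentrations (top 100 uM) in 0.5% DMSO. SLCO1B1 mRNA by TaqMan qRT-PCR, normalized to ACTB/GAPDH/POLR2A.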

Read-out in test [13]: sulfotransferase 2A1 (SULT2A1), SULT2A1 (gene 6822)
Nature of the test: LTEA_HepaRG_SULT2A1: Life Technologies and Expression Analysis (LTEA) Assay for sulfotransferase 2A1 (SULT2A1) using HepaRG (AID 2283531). The gist of the method: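 Differentiated human HepaRG cells in serum-free induction medium were exposed for 48 h to eight half-log concentrations (top 100 uM, 0.5% DMSO). SULT2A1 mRNA was measured by qRT-PCR, normalized to ACTB, GAPDH and POLR2A, and fitted bidirectionally against DMSO.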

Read-out in test [14]: Transforming Growth Factor (TGFA), TGFA (gene 7039)
The test can be described thus: LTEA_HepaRG_TGFA: Life Technologies and Expression Analysis (LTEA) Assay for Transforming Growth Factor (TGFA) using HepaRG (AID 2283532). An outline of the steps: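 Differentiated human HepaRG cells, plated 48 h then switched to serum-free induction medium, were exposed in duplicate for 48 h to 8-point half-log series from 100 uM in 0.5% DMSO. TGFA mRNA measured by qRT-PCR, normalized to ACTB/GAPDH/POLR2A, bidirectional fit versus DMSO.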

Read-out in test [15]: Transforming Growth Factor (TGFB1), TGFB1 (gene 7040)
The test can be described thus: LTEA_HepaRG_TGFB1: Life Technologies and Expression Analysis (LTEA) Assay for Transforming Growth Factor (TGFB1) Transporter using HepaRG (AID 2283533). The gist of the method:
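Differentiated human HepaRG cells in serum-free induction medium were exposed in duplicate for 48 h to eight concentrations (top 100 uM, half-log steps, 0.5% DMSO). TGFB1 mRNA was quantified by qRT-PCR, normalized to ACTB, GAPDH, POLR2A, and fitted bidirectionally against DMSO.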

Read-out in the next test: TIMP1, TIMP1 (gene 7076)
Nature of the test: LTEA_HepaRG_TIMP1: Life Technologies and Expression Analysis (LTEA) Assay for TIMP1 using HepaRG (AID 2283534). The gist of the method:
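Differentiated human HepaRG cells in serum-free induction medium were exposed 48 h to chemicals (8 half-log concentrations, top 100 uM, 0.5% DMSO). TIMP1 mRNA was quantified by TaqMan qRT-PCR, normalized to ACTB/GAPDH/POLR2A; bidirectional fit versus DMSO.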

Read-out in test [16]: Tumor necrosis factor receptor 1 (TNFRSF1A), TNFRSF1A (gene 7132)
Nature of the test: LTEA_HepaRG_TNFRSF1A: Life Technologies and Expression Analysis (LTEA) Assay for Tumor necrosis factor receptor 1 (TNFRSF1A) using HepaRG (AID 2283535). The gist of the method:
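Differentiated human HepaRG cells were exposed in duplicate for 48 h in serum-free induction medium to eight concentrations (top 100 uM, half-log steps, 0.5% DMSO). TNFRSF1A mRNA was quantified by qRT-PCR, normalized to ACTB, GAPDH and POLR2A, then fitted bidirectionally against DMSO.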

Read-out in test [17]: MicroRNA 122 (MIR122), gene 406906
Nature of the test: LTEA_HepaRG_MIR122: Life Technologies and Expression Analysis (LTEA) Assay for MicroRNA 122 (MIR122) using HepaRG (AID 2283516). Further: the transcript read is the microRNA miR-122. The gist of the method: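 HepaRG, 48 h exposure, 8-pt half-log from 100 uM, 0.5% DMSO; TaqMan qRT-PCR; bidirectional fit vs DMSO.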

Read-out in test [18]: solute carrier (SLC22A1), SLC22A1 (gene 6580)
Nature of the test: LTEA_HepaRG_SLC22A1: Life Technologies and Expression Analysis (LTEA) Assay for solute carrier (SLC22A1) using HepaRG (AID 2283524). An outline of the steps:
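Human HepaRG cells were plated 48 h, switched to serum-free induction medium, then exposed in duplicate for 48 h to 8-point half-log series from 100 uM in 0.5% DMSO. SLC22A1 mRNA measured by qRT-PCR, normalized to ACTB/GAPDH/POLR2A, fitted bidirectionally versus DMSO.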

SMILES strings stand for the structures. Activity calls are given as the source filed them. How the source made its calls: active means hit-call score of the fitted dose curve at least 0.9, where 1 is the maximum; inactive means score below 0.9.

Chain of Nuclear factor NF-kappa-B p105 subunit (Homo sapiens) (P19838 whole entry, looked up): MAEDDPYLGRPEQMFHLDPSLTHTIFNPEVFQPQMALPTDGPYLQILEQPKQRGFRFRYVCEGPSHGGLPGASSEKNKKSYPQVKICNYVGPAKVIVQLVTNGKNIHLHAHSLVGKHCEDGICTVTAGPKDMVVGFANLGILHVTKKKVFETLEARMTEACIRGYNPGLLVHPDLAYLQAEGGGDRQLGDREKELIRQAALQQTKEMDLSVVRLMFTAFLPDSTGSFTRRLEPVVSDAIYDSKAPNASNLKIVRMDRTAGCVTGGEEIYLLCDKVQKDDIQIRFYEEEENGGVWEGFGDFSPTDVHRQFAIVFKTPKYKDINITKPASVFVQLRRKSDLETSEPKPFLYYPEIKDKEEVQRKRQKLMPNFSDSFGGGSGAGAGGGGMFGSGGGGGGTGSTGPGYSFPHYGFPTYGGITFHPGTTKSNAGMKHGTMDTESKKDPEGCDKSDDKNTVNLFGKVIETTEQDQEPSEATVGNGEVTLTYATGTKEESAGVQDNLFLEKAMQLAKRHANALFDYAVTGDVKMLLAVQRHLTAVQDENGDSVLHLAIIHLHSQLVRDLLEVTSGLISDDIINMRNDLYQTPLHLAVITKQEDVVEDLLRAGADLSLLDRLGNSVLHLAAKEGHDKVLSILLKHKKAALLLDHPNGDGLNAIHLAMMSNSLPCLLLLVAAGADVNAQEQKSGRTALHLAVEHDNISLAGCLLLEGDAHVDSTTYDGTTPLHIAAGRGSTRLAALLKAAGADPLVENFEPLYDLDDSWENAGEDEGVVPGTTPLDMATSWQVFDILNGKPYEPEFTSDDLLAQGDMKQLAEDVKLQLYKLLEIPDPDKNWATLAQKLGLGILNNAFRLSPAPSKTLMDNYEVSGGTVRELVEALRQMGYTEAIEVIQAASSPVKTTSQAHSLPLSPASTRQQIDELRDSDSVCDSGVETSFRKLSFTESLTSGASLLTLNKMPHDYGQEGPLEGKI
Chain of Signal transducer and activator of transcription 3 (Homo sapiens) (P40763 whole entry, looked up): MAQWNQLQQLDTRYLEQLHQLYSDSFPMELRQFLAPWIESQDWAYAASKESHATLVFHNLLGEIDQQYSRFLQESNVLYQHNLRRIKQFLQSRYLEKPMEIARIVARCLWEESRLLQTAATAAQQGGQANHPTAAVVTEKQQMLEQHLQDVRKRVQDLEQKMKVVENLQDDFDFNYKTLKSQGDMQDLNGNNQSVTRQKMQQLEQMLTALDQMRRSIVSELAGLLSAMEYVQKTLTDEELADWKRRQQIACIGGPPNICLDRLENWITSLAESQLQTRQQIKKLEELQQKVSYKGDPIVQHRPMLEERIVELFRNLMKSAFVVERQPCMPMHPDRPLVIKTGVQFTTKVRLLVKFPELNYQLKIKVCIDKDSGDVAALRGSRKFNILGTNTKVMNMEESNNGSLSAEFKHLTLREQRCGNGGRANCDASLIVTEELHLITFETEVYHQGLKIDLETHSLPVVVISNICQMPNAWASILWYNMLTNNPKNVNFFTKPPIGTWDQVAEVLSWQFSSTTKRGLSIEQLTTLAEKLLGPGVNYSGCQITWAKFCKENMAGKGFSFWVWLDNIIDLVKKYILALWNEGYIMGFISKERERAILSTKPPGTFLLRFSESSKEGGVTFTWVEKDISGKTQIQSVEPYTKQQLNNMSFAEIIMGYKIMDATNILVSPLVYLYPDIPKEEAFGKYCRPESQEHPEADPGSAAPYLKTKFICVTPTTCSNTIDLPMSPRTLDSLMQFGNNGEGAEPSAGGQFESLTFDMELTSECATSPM
Chain of Nuclear factor erythroid 2-related factor 2 (Homo sapiens) (Q16236 whole entry, looked up): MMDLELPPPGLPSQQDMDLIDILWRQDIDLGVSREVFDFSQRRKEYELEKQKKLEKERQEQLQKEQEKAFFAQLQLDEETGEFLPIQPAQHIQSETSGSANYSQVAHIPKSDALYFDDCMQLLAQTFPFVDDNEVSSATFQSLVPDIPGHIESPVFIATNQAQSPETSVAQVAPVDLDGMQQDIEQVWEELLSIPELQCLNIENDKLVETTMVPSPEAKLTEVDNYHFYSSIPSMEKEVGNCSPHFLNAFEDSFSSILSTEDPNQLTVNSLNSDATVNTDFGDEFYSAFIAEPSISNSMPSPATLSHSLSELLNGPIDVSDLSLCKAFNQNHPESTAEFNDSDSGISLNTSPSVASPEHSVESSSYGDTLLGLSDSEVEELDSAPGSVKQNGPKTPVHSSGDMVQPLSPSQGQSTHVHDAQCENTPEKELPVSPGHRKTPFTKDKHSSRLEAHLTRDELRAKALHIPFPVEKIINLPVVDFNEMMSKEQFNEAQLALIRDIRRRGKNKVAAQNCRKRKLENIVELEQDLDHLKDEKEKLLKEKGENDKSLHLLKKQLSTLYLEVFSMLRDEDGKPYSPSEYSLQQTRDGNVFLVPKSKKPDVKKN

For `N#CN=C1SCCN1Cc1ccc(Cl)nc1`, the outcome in [1] is “inactive”; with MYC, MYC (gene 4609), “inactive”; in [2], “inactive”; in test [3] it was “inactive”; in test [4], “inactive”; in test [5] it was “inactive”. Further, the result in test [6], in [7], in test [8], in test [9], in test [10] and in [11] was inactive. Also, the outcome in [12] was “inactive”; in test [13], “inactive”; in test [14], “inactive”; in test [15], “inactive”; with TIMP1, TIMP1 (gene 7076), “inactive”; in test [16], “inactive”.
Consider `Nc1c(Cl)c(Cl)nc(C(=O)O)c1Cl`, for which the outcome is “inactive” in test [17]; “inactive” in [1]; “inactive” with MYC, MYC (gene 4609); “inactive” in [2]; “inactive” in test [3]; “inactive” in test [4]. Besides, the result in test [5], in test [6], in [7], in test [8], in [9] and in [11] was inactive. For the same compound, the outcome in [12] was “inactive”; in test [13], “inactive”; in test [14] it was “inactive”; in test [15], “inactive”; with TIMP1, TIMP1 (gene 7076) it was “inactive”; in [16] it was “inactive”.
As a reminder, the AC50 is the concentration giving half of the maximal activity seen. Consider `CCOP(=O)(OCC)Oc1nc(Cl)c(Cl)cc1Cl`, for which the compound was classed as inactive in test [1], in [4], in test [6], in [7], in [8] and in [10]. For the same compound, the outcome was “inactive” in [11]; “inactive” in test [14]; “inactive” in test [15]; “inactive” with TIMP1, TIMP1 (gene 7076); “inactive” in test [16]. Further, the AC50 with MYC, MYC (gene 4609) was 49.8 µM (active); in test [2], 62.7 µM (active); in test [3], 59.6 µM (active); in test [5], 76.6 µM (active); in [18] it was 92.2 µM (active); in test [9], 49.8 µM (active). The AC50 in test [12] was 93.5 µM (active); in [13], 75.9 µM (active).
`CC(C)C1(C)N=C(c2ncccc2C(=O)O)NC1=O` (stereo not drawn): the outcome is “inactive” in [17]; “inactive” in test [1]; “inactive” with MYC, MYC (gene 4609); “inactive” in test [2]; “inactive” in test [3]; “inactive” in test [5]. In addition, the compound was classed as inactive in test [6], in test [18], in test [7], in test [8], in test [9] and in test [11]. Further, the outcome in test [12] was “inactive”; in test [13], “inactive”; in test [14], “inactive”; in test [15], “inactive”; with TIMP1, TIMP1 (gene 7076), “inactive”; in test [16], “inactive”.
